High-throughput results: PubChem BioAssay, several laboratories
GRK2 inh: blocks RNA aptamer binding to human GRK2 | inhibition of aptamer binding, % at 10 µM | bead flow cytometry, FAM-aptamer displacement from GRK2 | P25098 | hit rate 0.59% among 330,000;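 active = inhibition of aptamer binding above 40%, roughly 3 SD of noise, on plates passing a quality check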;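 also: median bead fluorescence of bound FAM aptamer so fluorescent compounds give negative values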
Cardio protect: myocardial damage modulation in H9c2 cells. H9c2 cardiomyocytes, H2O2 injury protection, ATPLite, 2 h. protection from H2O2 cell death, % at 20 µM. hit rate 0.63% among 360,000;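 active = compounds giving at least 50% protection of heart cells from peroxide-induced death in the single-dose screen, raw or plate-pattern-corrected value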;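 also: 0% = DMSO wells with peroxide and 100% = DMSO wells without peroxide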
Neddylation inh: cullin neddylation inhibition; TR-FRET cullin neddylation, biochemical; inhibition, % at 25 µM; hit rate 0.58% among 360,000; AID 651699; in the data active = inhibition above about 36%
HDAC3 inh: human HDAC3 inhibition | O15379 | recombinant HDAC3, fluorogenic peptide/trypsin coupled, fluorescence | inhibition, % at 8.3 µM | hit rate 0.15% among 320,000; in the data active = inhibition above about 26%, passing the limit was not always enough
Target sequence (O15379 whole entry, looked up): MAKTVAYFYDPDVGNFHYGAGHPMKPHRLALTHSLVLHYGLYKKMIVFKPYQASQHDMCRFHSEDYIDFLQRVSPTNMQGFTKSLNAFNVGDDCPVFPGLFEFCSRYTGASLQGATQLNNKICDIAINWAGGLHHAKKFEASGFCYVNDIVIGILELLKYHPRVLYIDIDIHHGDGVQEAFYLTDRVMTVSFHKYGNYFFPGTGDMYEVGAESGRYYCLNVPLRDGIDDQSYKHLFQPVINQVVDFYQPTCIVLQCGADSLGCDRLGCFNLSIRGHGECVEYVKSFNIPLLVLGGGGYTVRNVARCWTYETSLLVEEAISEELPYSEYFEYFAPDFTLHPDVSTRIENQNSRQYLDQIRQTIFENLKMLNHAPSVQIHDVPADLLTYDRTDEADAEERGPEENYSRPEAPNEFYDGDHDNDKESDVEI
GRK2 CP1: human GRK2 inhibition confirmation, cherry pick 1 | bead-bound GRK2, FAM-aptamer displacement, flow cytometry | shares compounds with GRK2 inh | aptamer displacement, % at 10 µM | AID 504451 | hit rate 4% among 2,000;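 active = aptamer displacement above 40%, near three times the noise of non-fluorescent compounds, on plates passing quality checks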;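 also: negative values mostly reflect intrinsic compound fluorescence rather than true enhancement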
Aptamer quench SP: aptamer fluorescence quenching in GRK2 counter-screen. shares compounds with GRK2 inh. Carboxyfluorescein RNA aptamer on beads, flow cytometry quenching; stronger effect = lower value. fluorescence response (% of DMSO), % at 10 µM. 2,000 tested, under 10 active. AID 504580;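 active = compounds that quench the bead-bound fluorescent RNA probe, cutting fluorescence to under half of the solvent control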;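 also: counterscreen run without GRK2 so only probe quenching by compound is measured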
GRK2 confirm 2: confirmation of human GRK2 inhibitors binding RNA aptamer site; shares compounds with GRK2 inh; bead-bound GRK2, FAM-aptamer displacement, flow cytometry; inhibition of aptamer binding, % at 10 µM; 360 tested, under 10 active;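 active = inhibition of aptamer binding above 40%, about triple the noise seen with nonglowing compounds, on plates passing quality control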;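 also: negative values mostly come from compounds that fluoresce themselves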
FAM quench SP: quenches fluorescent RNA aptamer, GRK2 hit artifact; fluorescence response vs DMSO, % at 10 µM; AID 588494; 360 tested, under 10 active; carboxyfluorescein RNA aptamer beads, flow cytometry quenching; stronger effect = lower value; shares compounds with GRK2 inh;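 active = response vs DMSO under 50%, meaning signal dropped by over half, treated as fluorescence quencher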;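 also: labelled aptamer on streptavidin beads without GRK2 as a quench counter-screen; 100% = bead fluorescence of DMSO wells and lower means quenching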
* hit, by the source's call; u = inconclusive; x = no result given. The list is not random: actives were taken first. Their share in the collection is about 1.8%.

SMILES	GRK2 inh	Cardio protect	Neddylation inh	HDAC3 inh	others
CC(C)c1nnc(NC(=O)C2CCCN2C(=O)Nc2cccc(Cl)c2)s1 (stereo not drawn)	0.0	-1.8	1.6	-2.6
O=C(N/N=C/c1ccc(O)c(Br)c1)c1cc2c(ccc3ccccc32)o1	3.0	6.9	x	-4.2
Nc1c(C(=O)N/N=C/c2cccnc2)oc2nc(-c3ccco3)cc(-c3ccco3)c12	4.0	76.6*	8.2	1.8
Cn1c(SCc2nnc(-c3ccccc3Br)o2)nc2sc3c(c2c1=O)CCC3	0.0	-7.2	-17.2	2.6	GRK2 confirm 2=23.5;FAM quench SP=100.0
COc1ccc(-n2c(C)c(C(C)=O)c3cc(OC(C)=O)ccc32)cc1	3.0	53.3*	-0.1	-2.5
CCN(CC)CCOC(=O)C1(c2ccc(OC)c(OC)c2)CCCC1	0.0	-2.1	-3.3	-4.9
Fc1cccc(-n2cc(-c3ccccc3)c3c(=S)nc[nH]c32)c1	3.0	64.0*	-257.3	-0.9
NS(=O)(=O)c1ccc(NC(=O)CN2CCN(S(=O)(=O)/C=C/c3ccccc3)CC2)cc1	54.0*	0.4	1.9	x	GRK2 CP1=6.2;Aptamer quench SP=101.1
CCN(CC)S(=O)(=O)c1ccc2oc(C(=O)NCC3COc4ccccc4O3)c(C)c2c1 (stereo not drawn)	3.0	54.0*	3.0	6.9
c1ccc(CCc2ccncc2)cc1	66.0*	2.4	-0.1	6.8	GRK2 CP1=2.2;Aptamer quench SP=95.2
Cc1ccc(S(=O)(=O)N(C)c2ccc(C(=O)N3CCc4ccccc4C3)cc2)cc1	57.0*	-16.1	-2.2	-1.2	GRK2 CP1=-3.9;Aptamer quench SP=97.5
Cc1ccc(NC(=O)CN(C)c2ccc(S(=O)(=O)N3CCCC3)cn2)cc1	67.0*	1.5	1.8	4.9	GRK2 CP1=-1.8;Aptamer quench SP=99.1
Cc1ccc(C(=O)NCCN2CCC(n3c(=O)[nH]c4ccccc43)CC2)cc1F	x	x	3.0	x
COc1ccc(CNC(=O)C/C(C)=N/NC(=O)C23CC4CC(CC(C4)C2)C3)cc1	1.0	0.9	6.7	1.0
COc1cc(/C=N/NC(=O)c2ccncc2)ccc1OCc1cnc(Cl)s1	0.0	15.9	-7.1	13.6
CCS(=O)(=O)Nc1cc2c3c(c1)CCN3C(=O)CC2	45.0*	9.3	-9.6	0.4	GRK2 CP1=4.8;Aptamer quench SP=102.3
C=CCOc1cccc(NC(=O)c2ccccc2SC)c1	92.0*	-4.4	-1.8	6.6	GRK2 CP1=0.7;Aptamer quench SP=90.4
O=C(NC1CCCCC1)N1CCN(CCc2ccccc2)CC1	70.0*	5.0	-2.2	0.9	GRK2 CP1=-1.7;Aptamer quench SP=101.2
O=C(NN1CCOCC1)c1cc(-c2ccccc2)nc2ccccc12	71.0*	15.8	-7.3	-1.4	GRK2 CP1=1.2;Aptamer quench SP=98.3
CCOC(=O)/C(C#N)=c1/s/c(=C2\C=Cc3ccccc3N2CC)c(=O)n1CC	65.0*	6.3	-1.0	-5.1	GRK2 CP1=-20.4;Aptamer quench SP=100.7
C=CCNc1nc2ccccc2nc1NS(=O)(=O)c1ccc(OC)cc1	8.0	4.7	37.1	-3.2
CCN(CC)c1ccc(NC(=O)c2cc3c(OC)cccc3[nH]2)cc1	12.0	-3.9	34.6	5.9	GRK2 CP1=1.0;Aptamer quench SP=93.7
COc1cc(C(=O)Nc2c(C(=O)O)[nH]c3ccc(C)cc23)cc(OC)c1OC	88.0*	2.6	-4.5	-4.9	GRK2 CP1=2.9;Aptamer quench SP=98.1
CN(C(=O)c1ccc(NC(=O)Cc2ccc(NC(=O)C3CCCN(C(=O)C4CC4)C3)cc2)cc1)C1CCCC1 (stereo not drawn)	x	-10.8	2.2	x
O=C1CCCC(O)=C1N=Nc1cccc(C(=O)O)c1	83.0*	3.1	-32.9	7.6	GRK2 CP1=3.8;Aptamer quench SP=97.7
SMILES	GRK2 inh	Cardio protect	Neddylation inh	HDAC3 inh	others
COC(=O)c1ccc(/C=N\N2CCN(c3ccccc3)CC2)cc1	0.0	-10.4	1.2	2.7
Cc1cc(C)nc(SCc2ccc(C(=O)N/N=C/c3ccncc3)cc2)n1	4.0	-4.5	-11.8	-1.4
Cc1cc(NS(=O)(=O)c2ccc(NC(=O)c3c(F)c(F)c(F)c(F)c3F)cc2)nc(C)n1	56.0*	1.9	11.7	-2.9	GRK2 confirm 2=9.7;FAM quench SP=104.0
CC(C)c1c(O)nc(SCc2ccc(F)cc2)[nH]c1=O	60.0*	-0.3	-7.3	-1.7	GRK2 CP1=12.2;Aptamer quench SP=130.6
c1ccc(-c2cc(-c3nn4c(-c5ccco5)nnc4s3)c3ccccc3n2)cc1	1.0	43.1	-0.3	x
Cc1ccc(C(=O)Nc2cccc(C(F)(F)F)c2)cc1NC(=O)c1ccno1	1.0	3.1	3.7	10.7	GRK2 CP1=3.3;Aptamer quench SP=103.2
O=Cc1ccc(Oc2nc(Cl)ncc2F)cc1	39.0	12.7	-0.2	1.2	GRK2 CP1=12.0;Aptamer quench SP=90.7
CCOC(=O)c1cnc(-n2nc(C)cc2C)nc1NCCO	0.0	-2.7	29.8	-9.1
O=[N+]([O-])c1cc(Br)c(O)c(C=Nc2ccc(N3CCOCC3)cc2)c1	51.0*	-8.7	-12.2	3.3	GRK2 CP1=0.3;Aptamer quench SP=103.4
CN1Cc2c(N3CCOCC3)nc3sc(C#N)c(N)c3c2CC1(C)C	0.0	7.1	x	-6.0
CCOC(=O)C1=C(C)NC(C)=C(C(=O)OC)C1c1cccc(Cl)c1Cl (stereo not drawn)	0.0	0.0	x	0.1	GRK2 CP1=-3.2;Aptamer quench SP=95.1
Cc1c(C(=O)NCC2COc3ccccc3O2)oc2ccc(S(=O)(=O)N3CC(C)CC(C)C3)cc12 (stereo not drawn)	16.0	6.4	-21.1	3.1
COc1cccc(/C=N/NC(=O)CNC(=O)COc2ccccc2)c1O	0.0	29.1	21.8	u
O=S(=O)([N-]c1nc2ccccc2nc1-n1cc[n+](Cc2ccccc2)c1)c1ccc(Cl)cc1	1.0	-4.1	13.7	-6.0
CCn1c(=O)c(C(=O)NNC(=O)c2cccc(Cl)c2)c(O)c2ccccc21	54.0*	-5.4	25.9	2.2	GRK2 CP1=-8.7;Aptamer quench SP=105.0
COc1ccc(CCNC(=O)CCNC(=O)c2ccco2)cc1	3.0	0.8	-4.8	-3.3
CN1CCc2nc3sc(C(=O)C45CC6CC(CC(C6)C4)C5)c(N)c3cc2C1	51.0*	6.9	34.1	5.0	GRK2 CP1=-20.8;Aptamer quench SP=93.5
CC1(C)N([O-])c2cc([N+](=O)[O-])ccc2[N+]1=O	68.0*	x	x	8.7	GRK2 CP1=2.7;Aptamer quench SP=94.7
Cc1cc2nc(CS)[nH]c2cc1C	0.0	-6.7	26.4	-3.3
COc1cc(C)c2c(c1C=O)Oc1c(c(C)c(O)c3c1C(O)OC3=O)OC2=O (stereo not drawn)	66.0*	24.9	2.0	-1.8	GRK2 CP1=14.1;Aptamer quench SP=92.3
CO[C@@H]1CN(C)C(=O)c2ccc(NC(=O)C3CCCC3)cc2OC[C@@H](C)N(Cc2ccc(F)cc2)C[C@H]1C	x	x	-4.7	x
CCn1c(CSc2nc3ccccc3s2)nnc1SCC(=O)c1ccc(O)c(O)c1	2.0	62.1*	-13.6	1.4
